{
  "source": "PubChem BioAssay (NCATS)",
  "note": "Calls of active or inactive are those of the source. Calls come from the whole dose curve; as a rule, active = well fitted curve in the direction sought with a large enough effect; inconclusive = small, poorly fitted or top-dose-only effect, or another doubt; inactive = no such curve, though single readings can be large or run the other way.",
  "data": [
    {"biological_target": "Alpha-galactosidase (Coffea arabica) (UniProt Q42656)", "sequence (Q42656 whole entry, looked up)": "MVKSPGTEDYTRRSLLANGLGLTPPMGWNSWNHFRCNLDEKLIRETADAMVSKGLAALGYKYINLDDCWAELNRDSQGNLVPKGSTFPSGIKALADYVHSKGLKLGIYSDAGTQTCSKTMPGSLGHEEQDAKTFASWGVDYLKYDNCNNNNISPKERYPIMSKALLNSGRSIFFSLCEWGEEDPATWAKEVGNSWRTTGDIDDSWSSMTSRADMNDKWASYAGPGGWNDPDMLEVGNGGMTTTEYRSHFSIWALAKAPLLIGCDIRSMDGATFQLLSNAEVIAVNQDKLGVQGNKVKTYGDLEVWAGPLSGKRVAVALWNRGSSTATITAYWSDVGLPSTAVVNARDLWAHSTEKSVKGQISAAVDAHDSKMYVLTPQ", "test": "Counterscreen for Glucocerebrosidase Inhibitors: qHTS Assay for Coffee Bean alpha-Galactosidase at pH 4.5 (AID 957)", "details": "purified coffee bean alpha-galactosidase, fluorogenic substrate; series mostly up to 76.9 µM", "from_the_text": "NIH Chemical Genomics Center [NCGC]\nNIH Molecular Libraries Screening Centers Network [MLSCN]\nPI Name: Zheng, Wei [NIH]\nAlpha-galactosidase is a homodimeric glycoprotein that hydrolyzes the terminal alpha-galactosyl moieties from glycolipids and glycoproteins. Deficiency of this enzyme results in Fabry Disease with progressive accumulation of globotriaosylceramide and other glycosphingolipids in vascular endothelial cells that causes renal failure, myocardial infarction and stroke, and premature death in patients. It has reported that the improper folding and trafficking of alpha-galactosidase resulted from the genetic mutations may account for a significant numbers of Fabry patients. […] We optimized this coffee bean alpha-galactosidase assay in 1536-well plate format as a counter-screen assay for identifying the selective small molecule inhibitors of other lysosomal enzymes.\nNCGC Assay Protocol Summary:\nThis is a fluorogenic enzyme assay with 4-Methylumbelliferyl alpha-D-galactopyranoside as the substrate and green coffee bean […] (from Sigma-Aldrich) as the enzyme preparation. Upon the hydrolysis of this fluorogenic substrate, the resulting product, […]. 4-Methyllumbelliferone, can be excited at 365 nm and emits at 440 nm which can be detected by a standard fluorescence plate reader. Data were normalized to the controls for basal activity (without enzyme) and 100% activity (with enzyme). In the AC50 values were determined from concentration-response data modeled with the standard Hill equation.\nAssay buffer: 50 mM citric acid, 0.005% Tween-20, pH 4.5. (pH 5.9 is an optimal condition for this enzyme assay. This assay in pH 4.5 is used for comparison the inhibitor activities with the human alpha-galactosidase assay)\n1536-well assay protocol for the coffee bean alpha-galactosidase:\n(1) Add 2 ul/well of enzyme (2 nM final)\n(2) Add 23 nL compounds in DMSO solution. The final titration was 0.7 nM to 77 uM.\n(3) Add 1 ul of substrate (80 uM final)\n(4) Incubate at room temperature for 20 min.\n(5) Add 2 ul stop solution (1M NaOH and 1M Glycine mixture, pH 10)\n(6) Detect the assay plate in a ViewLux plate reader (PerkinElmer) with Ex=365 nm and Em=440nm.\nKeywords: Alpha-galactosidase, Fabry Disease, pharmacological chaperone, chaperone therapy, high throughput screening, alpha-galactosidase inhibitor, MLSMR, MLSCN, NIH Roadmap, qHTS and NCGC", "values": [
      {"smiles": "N=c1c[n+](N2CCOCC2)[n-]o1", "outcome": "inactive"},
      {"smiles": "NC[C@H](CP(=O)(O)O)c1ccc(Cl)cc1", "outcome": "inactive"},
      {"smiles": "NCCCC(=O)O", "outcome": "inactive"},
      {"smiles": "Nc1cc(Cl)c(NC2=NCCN2)c(Cl)c1", "outcome": "inactive"},
      {"smiles": "COc1ccccc1N1CCN(CCCNc2c(C)c(=O)n(C)c(=O)n2C)CC1", "outcome": "inactive"},
      {"smiles": "CN(C(=O)Cc1ccc(Cl)c(Cl)c1)[C@@H](CN1CCCC1)c1cccc(OCC(=O)O)c1", "outcome": "inactive"},
      {"smiles": "Ic1ccc(N2CCN(Cc3c[nH]c4ncccc34)CC2)cc1", "outcome": "inactive"},
      {"smiles": "CP(=O)(O)CCCN", "outcome": "inactive"},
      {"smiles": "COCCCCC(=NOCCN)c1ccc(C(F)(F)F)cc1", "outcome": "inactive"},
      {"smiles": "Nc1ccc(-c2ccc3ccccc3n2)cc1", "outcome": "inactive"},
      {"smiles": "CNCCNS(=O)(=O)c1cccc2cnccc12", "outcome": "inactive"},
      {"smiles": "N=C(N)SCCN", "outcome": "inactive"},
      {"smiles": "NC(=O)c1ccccc1", "outcome": "inactive"},
      {"smiles": "Oc1ccc(-c2nc(-c3ccc(F)cc3)c(-c3ccncc3)[nH]2)cc1", "outcome": "inactive"},
      {"smiles": "COC(=O)c1c(C)[nH]c(C)c1C(=O)c1ccccc1Cc1ccccc1", "outcome": "inactive"},
      {"smiles": "CN1CC[C@@]23CCCC[C@@H]2[C@@H]1Cc1ccc(O)cc13", "outcome": "inactive"},
      {"smiles": "C=C(C)[C@H]1CN[C@H](C(=O)O)[C@@H]1CC(=O)O", "outcome": "inactive"},
      {"smiles": "C=CCn1c(=O)c2c(nc(-c3ccc(S(=O)(=O)O)cc3)n2C)n(C)c1=O", "outcome": "inactive"},
      {"smiles": "N[C@H](C(=O)O)[C@H](O)C(=O)O", "outcome": "inactive"},
      {"smiles": "N#C/C(=C\\c1ccc(O)c(O)c1)C(=O)Nc1ccccc1", "outcome": "inactive"},
      {"smiles": "NOCC(=O)O", "outcome": "inactive"},
      {"smiles": "Nn1nnc2ccccc21", "outcome": "inactive"},
      {"smiles": "CC(C)Cc1ccc([C@H](C)C(=O)O)cc1", "outcome": "inactive"},
      {"smiles": "CCCCCCCC/C=C\\CCCCCCCC(=O)NCCO", "outcome": "inactive"},
      {"smiles": "Cc1nc(N=Nc2ccc(C(=O)O)cc2)c(COP(=O)(O)O)c(C=O)c1O", "outcome": "inactive"},
      {"smiles": "NCCNS(=O)(=O)c1cccc2c(Cl)cccc12", "outcome": "inactive"},
      {"smiles": "CN1[C@@H]2CC[C@H]1CC(O[C@@H](c1ccccc1)c1ccc(Cl)cc1)C2", "note": "(stereo not given in full)", "outcome": "inactive"},
      {"smiles": "O=C1Nc2ccc(I)cc2/C1=C/c1cc(Br)c(O)c(Br)c1", "outcome": "inactive"},
      {"smiles": "COC(=O)c1cc2c(cn1)[nH]c1ccccc12", "outcome": "inactive"},
      {"smiles": "O=C(N[C@@H](Cc1ccccc1)C(=O)CCl)OCc1ccccc1", "outcome": "inactive"},
      {"smiles": "Fc1ccc(C(OCCCc2cnc[nH]2)c2ccc(F)cc2)cc1", "outcome": "inactive"},
      {"smiles": "CC(C)[C@@]1(NC(=O)[C@@H]2C[C@H]3c4cccc5[nH]cc(c45)C[C@@H]3N(C)C2)O[C@@]2(O)[C@H]3CCCN3C(=O)[C@H](Cc3ccccc3)N2C1=O", "outcome": "inactive"},
      {"smiles": "C/C(=C\\c1ccc(C(=O)O)cc1)c1ccc2c(c1)C(C)(C)CCC2(C)C", "outcome": "inactive"},
      {"smiles": "N#Cc1cc2nc(O)c(O)nc2cc1[N+](=O)[O-]", "outcome": "inactive"},
      {"smiles": "O=c1c(O)c(-c2cc(O)c(O)c(O)c2)oc2cc(O)cc(O)c12", "outcome": "inactive"},
      {"smiles": "NCCCS(=O)(=O)O", "outcome": "inactive"},
      {"smiles": "COc1ccc(-n2nc(C(F)(F)F)cc2-c2ccc(Cl)cc2)cc1", "outcome": "inactive"},
      {"smiles": "NCCCNCCCCNCCCN", "outcome": "inactive"},
      {"smiles": "N=C(N)c1ccc(N)cc1", "outcome": "inactive"},
      {"smiles": "Cn1c(=O)c2[nH]c(C3CCCC3)nc2n(C)c1=O", "outcome": "inactive"}
    ]}
  ]
}
